# About 2,000 (36%) of roughly 5,500 compounds were called active. Inconclusive results (about 18%) are left out. The list shows a part of the results. A number with no mark means an inactive call. Cut-off read from the data, not from the text of the source: active = normalized growth mostly below about 0.91 (no sharp cut-off); inconclusive = no clear call, values can overlap the other calls; inactive = mostly above about 0.92.
# Assay: chemical genetic growth profiling, strain panel (AID 1159580);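 note: tested at 20 µM; growth read once vehicle control cultures reached saturation at 30 °C; 1 = growth at the plate median or of vehicle wells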
# Settings: growth OD
# [1] = S. cerevisiae deletion strains, locus YAL013W, strain DEP1, stronger effect = lower value
# [2] = S. cerevisiae deletion strains, locus YBR229C, strain ROT2, stronger effect = lower value
# [3] = S. cerevisiae deletion strains, locus YDL101C, strain DUN1, stronger effect = lower value
# [4] = S. cerevisiae deletion strains, locus YDL134C, strain PPH21, stronger effect = lower value
# [5] = S. cerevisiae deletion strains, locus YDR150W, strain NUM1, stronger effect = lower value
# [6] = S. cerevisiae deletion strains, locus YEL061C, strain CIN8, stronger effect = lower value
# [7] = S. cerevisiae deletion strains, locus YGR078C, strain PAC10, stronger effect = lower value
# [8] = S. cerevisiae deletion strains, locus YHR030C, strain SLT2, stronger effect = lower value
# [9] = S. cerevisiae deletion strains, locus YHR087W, strain rtc3, stronger effect = lower value
# [10] = S. cerevisiae deletion strains, locus YJR043C, strain POL32, stronger effect = lower value
# [11] = S. cerevisiae deletion strains, locus YJR075W, strain HOC1, stronger effect = lower value
# [12] = S. cerevisiae deletion strains, locus YKL190W, strain CNB1, stronger effect = lower value
# [13] = S. cerevisiae deletion strains, locus YLR039C, strain RIC1, stronger effect = lower value
# [14] = S. cerevisiae deletion strains, locus YLR058C, strain SHM2 (second series), stronger effect = lower value
# [15] = S. cerevisiae deletion strains, locus YLR085C, strain ARP6, stronger effect = lower value
# [16] = S. cerevisiae deletion strains, locus YLR262C, strain YPT6, stronger effect = lower value
# [17] = S. cerevisiae deletion strains, locus YML094W, strain GIM5, stronger effect = lower value
# [18] = S. cerevisiae deletion strains, locus YMR219W, strain ESC1, stronger effect = lower value
# [19] = S. cerevisiae deletion strains, locus YMR263W, strain SAP30, stronger effect = lower value
# [20] = S. cerevisiae deletion strains, locus YMR307W, strain GAS1, stronger effect = lower value
# [21] = S. cerevisiae deletion strains, locus YNL153C, strain GIM3, stronger effect = lower value
# [22] = S. cerevisiae deletion strains, locus YNL298W, strain CLA4 (second series), stronger effect = lower value
# [23] = S. cerevisiae deletion strains, locus YNL322C, strain KRE1, stronger effect = lower value
# [24] = S. cerevisiae deletion strains, locus YNR030W, strain Alg12, stronger effect = lower value
# [25] = S. cerevisiae deletion strains, locus YPL055C, strain LGE1, stronger effect = lower value
# [26] = S. cerevisiae deletion strains, locus YPL241C, strain CIN2, stronger effect = lower value
# [27] = S. cerevisiae deletion strains, locus YPR135W, strain CTF4, stronger effect = lower value
# [28] = S. cerevisiae deletion strains, locus YCL061C, strain MRC1, stronger effect = lower value
compound,measurement,setting,value
O=[N+]([O-])c1cnc2ccccn12,normalized growth,[1],1.02
same,normalized growth,[2],1.01
same,normalized growth,[3],1
same,normalized growth,[4],1.03
same,normalized growth,[5],0.964
same,normalized growth,[6],1
same,normalized growth,[7],1.01
same,normalized growth,[8],1.08
same,normalized growth,[9],1.01
same,normalized growth,"S. cerevisiae deletion strains, locus YJL187C, strain SWE1, stronger effect = lower value",0.992
same,normalized growth,[10],1.02
same,normalized growth,[11],1.03
same,normalized growth,[12],1.02
same,normalized growth,[13],1.05
same,normalized growth,[14],1.01
same,normalized growth,[15],1.01
same,normalized growth,[16],1.09
same,normalized growth,[17],0.995
same,normalized growth,[18],1.01
same,normalized growth,[19],1.02
same,normalized growth,[20],1.1
same,normalized growth,[21],1.03
same,normalized growth,[22],1.08
same,normalized growth,[23],1.02
same,normalized growth,[24],1.02
same,normalized growth,[25],1.02
same,normalized growth,[26],1.02
same,normalized growth,[27],1.11
c1ccc(-c2ncc3ccccn23)cc1,normalized growth,[1],1.01
same,normalized growth,[2],0.988
same,normalized growth,[28],0.985
same,normalized growth,[3],0.975
same,normalized growth,[4],0.967
same,normalized growth,[5],0.974
same,normalized growth,[6],0.989
same,normalized growth,[7],0.998
same,normalized growth,[8],0.843
same,normalized growth,[9],0.999
same,normalized growth,[10],0.99
same,normalized growth,[11],1.03
same,normalized growth,[12],0.996
same,normalized growth,[13],0.786 (active)
same,normalized growth,[14],0.991
same,normalized growth,[15],0.9
same,normalized growth,[16],0.926
same,normalized growth,[17],0.936
same,normalized growth,[18],1.01
same,normalized growth,[19],0.971
same,normalized growth,[20],0.711
same,normalized growth,[21],0.979
same,normalized growth,[22],0.95
same,normalized growth,[23],1.01
same,normalized growth,[24],0.981
same,normalized growth,"S. cerevisiae deletion strains, locus YOL006C, strain TOP1, stronger effect = lower value",0.461 (active)
same,normalized growth,[25],1.03
same,normalized growth,[26],0.928
same,normalized growth,[27],0.753
CC(=O)OCC(=O)[C@@]1(O)CCC2C3CCC4=CC(=O)C=C[C@]4(C)[C@@]3(Cl)[C@@H](Cl)C[C@@]21C (stereo not given in full),normalized growth,[8],0.991
same,normalized growth,"S. cerevisiae deletion strains, locus YHR079C, strain IRE1, stronger effect = lower value",0.991
same,normalized growth,"S. cerevisiae deletion strains, locus YJL095W, strain BCK1, stronger effect = lower value",0.968
same,normalized growth,"S. cerevisiae deletion strains, locus YJR066W, strain TOR1, stronger effect = lower value",0.923
same,normalized growth,"S. cerevisiae deletion strains, locus YLR113W, strain HOG1, stronger effect = lower value",1.06
same,normalized growth,"S. cerevisiae deletion strains, locus YNL183C, strain NPR1, stronger effect = lower value",0.916
same,normalized growth,"S. cerevisiae deletion strains, locus YOR231W, strain MKK1, stronger effect = lower value",0.952
same,normalized growth,"S. cerevisiae deletion strains, locus YPL256C, strain CLN2, stronger effect = lower value",0.99
CN(C)/C=C1\CSc2ccc(F)cc2C1=O,normalized growth,[1],0.909 (active)
same,normalized growth,[2],0.719 (active)
same,normalized growth,[28],0.812 (active)
same,normalized growth,[3],0.291 (active)
same,normalized growth,[4],0.119 (active)
same,normalized growth,[5],0.885
same,normalized growth,[6],0.613 (active)
same,normalized growth,[7],0.787 (active)
same,normalized growth,"S. cerevisiae deletion strains, locus YGR229C, strain SMI1, stronger effect = lower value",0.861 (active)
same,normalized growth,[8],0.102 (active)
same,normalized growth,[9],0.753 (active)
same,normalized growth,[10],0.908 (active)
same,normalized growth,[11],0.74 (active)
same,normalized growth,[12],0.0876 (active)
same,normalized growth,[13],0.429 (active)
same,normalized growth,[14],1.01
same,normalized growth,[15],0.154 (active)
same,normalized growth,[16],0.517 (active)
same,normalized growth,[17],0.658 (active)
same,normalized growth,[18],0.821 (active)
same,normalized growth,[19],0.903 (active)
same,normalized growth,[20],0.291 (active)
same,normalized growth,[21],0.852 (active)
same,normalized growth,[22],0.415 (active)
same,normalized growth,[23],0.995
same,normalized growth,[24],0.119 (active)
same,normalized growth,[25],0.787 (active)
same,normalized growth,[26],0.103 (active)
same,normalized growth,[27],0.303 (active)
same,normalized growth,"S. cerevisiae strains, strain wild type, stronger effect = lower value",0.491 (active)

# Source: PubChem BioAssay AID1159580 (chemical genetic matrix, 2015)
